Reference: PubChem BioAssay AID1159580 (chemical genetic matrix, 2015)
Where “and” joins values, the source holds several entries; their conditions need not be identical. Equal entries are not always repeated. The campaign covered roughly 5,500 compounds. About 2,000 (36%) were called active. Another 18% or so got no clear call; they are omitted. No stated cut-off is given here; in the data, active means normalized growth mostly below about 0.91 (no sharp cut-off); inconclusive means no clear call, values can overlap the other calls; inactive means mostly above about 0.92. This is one part of the list.

Experiment: chemical genetic growth profiling, strain panel (AID 1159580);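 further: tested at 20 µM; growth read once vehicle control cultures reached saturation at 30 °C; 1 = growth at the plate median or of vehicle wells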
Conditions: S. cerevisiae deletion strains, growth OD

Measured: normalized growth

CCC(CCC(C)[C@H]1CCC2C3CC=C4C[C@@H](O)CC[C@]4(C)C3CC[C@@]21C)C(C)C (stereo partly drawn)
inactive: locus YAL013W, strain DEP1, stronger effect = lower value 0.998 | locus YAL021C, strain ccr4, stronger effect = lower value 1.01 | locus YAL026C, strain drs2, stronger effect = lower value 1.01 | locus YAL030W, strain snc1, stronger effect = lower value 1.01 | locus YBL061C, strain skt5, stronger effect = lower value 1.02 | locus YBR009C, strain hhf1, stronger effect = lower value 1.02 | locus YBR021W, strain FUR4, stronger effect = lower value 1.02 | locus YBR023C, strain chs3, stronger effect = lower value 1.01 | locus YBR171W, strain sec66, stronger effect = lower value 1.04 | locus YBR229C, strain ROT2, stronger effect = lower value 0.988 | locus YBR231C, strain swc5, stronger effect = lower value 1.01 | locus YBR279W, strain paf1, stronger effect = lower value 1.01 | locus YCL011C, strain gbp2, stronger effect = lower value 1.02 | locus YCL016C, strain dcc1, stronger effect = lower value 1.02 | locus YCL029C, strain bik1, stronger effect = lower value 0.999 | locus YCL061C, strain MRC1, stronger effect = lower value 1.02 | locus YCL069W, strain vba3, stronger effect = lower value 1.02 | locus YCR088W, strain abp1, stronger effect = lower value 1.02 | locus YDL005C, strain med2, stronger effect = lower value 1.02 | locus YDL035C, strain GPR1, stronger effect = lower value 1.05 | locus YDL040C, strain nat1, stronger effect = lower value 1.02 | locus YDL074C, strain BRE1, stronger effect = lower value 1.05 | locus YDL101C, strain DUN1, stronger effect = lower value 0.973 | locus YDL134C, strain PPH21, stronger effect = lower value 0.97 | locus YDL185W, strain tfp1, stronger effect = lower value 0.976 | locus YDL192W, strain arf1, stronger effect = lower value 1.02 | locus YDR001C, strain nth1, stronger effect = lower value 1.01 | locus YDR069C, strain doa4, stronger effect = lower value 1.03 | locus YDR101C, strain arx1, stronger effect = lower value 1.03 | locus YDR137W, strain rgp1, stronger effect = lower value 1.01 | locus YDR150W, strain NUM1, stronger effect = lower value 0.997 | locus YDR159W, strain sac3, stronger effect = lower value 1.04 | locus YDR162C, strain NBP2, stronger effect = lower value 0.994 | locus YDR195W, strain ref2 1.03 | locus YDR297W, strain sur2, stronger effect = lower value 1.03 | locus YDR318W, strain mcm21, stronger effect = lower value 0.986 | locus YDR334W, strain swr1, stronger effect = lower value 1.03 | locus YDR335W, strain msn5, stronger effect = lower value 1.01 | locus YDR388W, stronger effect = lower value 0.975 | locus YDR392W, strain spt3, stronger effect = lower value 1.02 | locus YDR502C, strain sam2, stronger effect = lower value 0.973 | locus YEL003W, strain gim4, stronger effect = lower value 1.01 | locus YEL037C, strain rad23, stronger effect = lower value 1.02 | locus YEL061C, strain CIN8 (second series), stronger effect = lower value 1.02 | locus YER015W, strain faa2, stronger effect = lower value 1.01 | locus YER016W, strain bim1, stronger effect = lower value 1.02 | locus YER110C, stronger effect = lower value 0.979 | locus YER111C, strain swi4, stronger effect = lower value 1.02 | locus YER155C, strain BEM2 (second series), stronger effect = lower value 1.04 | locus YER155C, strain BEM2, stronger effect = lower value 0.982 | locus YER167W, strain BCK2, stronger effect = lower value 1.01 | locus YFR010W, strain ubp6, stronger effect = lower value 1.02 | locus YGL078C, strain dbp3, stronger effect = lower value 0.983 | locus YGL086W, strain mad1, stronger effect = lower value 0.989 | locus YGL167C, strain pmr1, stronger effect = lower value 1.03 | locus YGL173C, strain kem1, stronger effect = lower value 1.02 | locus YGL227W, strain vid30, stronger effect = lower value 1.02 | locus YGL240W, strain doc1, stronger effect = lower value 1.03 | locus YGL248W, strain PDE1, stronger effect = lower value 0.978 | locus YGL253W, strain hxk2, stronger effect = lower value 1.02 | locus YGR135W, strain pre9, stronger effect = lower value 0.958 | locus YGR252W, strain gcn5, stronger effect = lower value 0.929 | locus YHR013C, strain ard1, stronger effect = lower value 1.04 | locus YHR027C, strain rpn1, stronger effect = lower value 1.01 | locus YHR030C, strain SLT2, stronger effect = lower value 0.996 | locus YHR079C, strain IRE1 (second series), stronger effect = lower value 0.987 | locus YHR079C, strain IRE1, stronger effect = lower value 0.984 | locus YHR094C, strain hxt1, stronger effect = lower value 0.984 | locus YHR129C, strain ARP1, stronger effect = lower value 0.994 | locus YHR142W, strain chs7, stronger effect = lower value 1.02 | locus YHR200W, strain rpn10, stronger effect = lower value 0.961 | locus YIL066C, strain RNR3, stronger effect = lower value 1.01 | locus YIL073C, strain SPO22, stronger effect = lower value 1.02 | locus YIL125W, strain kgd1, stronger effect = lower value 0.993 | locus YIR030C, strain dcg1, stronger effect = lower value 0.986 | locus YJL092W, strain hpr5, stronger effect = lower value 1.02 | locus YJL095W, strain BCK1 (second series), stronger effect = lower value 1.01 | locus YJL095W, strain BCK1, stronger effect = lower value 0.972 and 0.979 | locus YJL115W, strain asf1, stronger effect = lower value 1 | locus YJL129C, strain trk1, stronger effect = lower value 1.03 | locus YJL134W, strain LCB3, stronger effect = lower value 0.991 | locus YJL154C, strain vps35, stronger effect = lower value 1.02 | locus YJL164C, strain tpk1, stronger effect = lower value 1.01 | locus YJL166W, strain qcr8, stronger effect = lower value 1.02 | locus YJL168C, strain set2, stronger effect = lower value 0.988 | locus YJL187C, strain SWE1 (second series), stronger effect = lower value 0.977 | locus YJL187C, strain SWE1, stronger effect = lower value 1.01 | locus YJR043C, strain POL32, stronger effect = lower value 1.06 | locus YJR066W, strain TOR1, stronger effect = lower value 0.915 | locus YKL009W, strain mrt4, stronger effect = lower value 1.01 | locus YKL068W, stronger effect = lower value 0.981 | locus YKL085W, strain MDH1 (second series), stronger effect = lower value 0.998 | locus YKL085W, strain MDH1, stronger effect = lower value 0.998 | locus YKL160W, strain elf1, stronger effect = lower value 1.01 | locus YKR001C, strain vps1, stronger effect = lower value 1 | locus YKR026C, strain gcn3, stronger effect = lower value 1.02 | locus YKR091W, strain srl3, stronger effect = lower value 1.01 | locus YLL001W, strain dnm1, stronger effect = lower value 1.01 | locus YLL026W, stronger effect = lower value 1.02 | locus YLL041C, strain sdh2, stronger effect = lower value 1.01 | locus YLR027C, strain aat2, stronger effect = lower value 1.02 | locus YLR039C, strain RIC1, stronger effect = lower value 1.04 | locus YLR058C, strain SHM2, stronger effect = lower value 0.998 | locus YLR102C, strain apc9, stronger effect = lower value 0.976 | locus YLR113W, strain HOG1, stronger effect = lower value 0.97 | locus YLR221C, strain rsa3, stronger effect = lower value 1.01 | locus YLR258W, strain gsy2, stronger effect = lower value 1 | locus YLR262C, strain YPT6 (second series), stronger effect = lower value 1.03 | locus YLR262C, strain YPT6, stronger effect = lower value 1.05 | locus YLR268W, strain sec22, stronger effect = lower value 1.01 | locus YLR320W, strain mms22, stronger effect = lower value 1.03 | locus YLR342W, strain FKS1 (second series), stronger effect = lower value 1.08 | locus YLR342W, strain FKS1, stronger effect = lower value 1.03 | locus YLR357W, strain rsc2, stronger effect = lower value 1 | locus YLR370C, strain arc18, stronger effect = lower value 1.01 | locus YLR371W, strain rom2, stronger effect = lower value 1 | locus YLR384C, strain iki3, stronger effect = lower value 1.02 | locus YLR418C, strain cdc73, stronger effect = lower value 0.964 | locus YML016C, strain PPZ1, stronger effect = lower value 1 | locus YML032C, strain rad52, stronger effect = lower value 1.01 | locus YML120C, strain ndi1, stronger effect = lower value 1.01 | locus YML124C, strain tub3, stronger effect = lower value 0.986 | locus YMR058W, strain fet3, stronger effect = lower value 1.02 | locus YMR078C, strain ctf18, stronger effect = lower value 0.971 | locus YMR125W, strain sto1, stronger effect = lower value 1.01 | locus YMR129W, stronger effect = lower value 1.01 | locus YMR205C, strain PFK2, stronger effect = lower value 1.03 | locus YMR223W, strain ubp8, stronger effect = lower value 0.987 | locus YMR231W, strain pep5, stronger effect = lower value 0.997 | locus YMR307W, strain GAS1, stronger effect = lower value 0.996 | locus YNL067W, strain RPL9B, stronger effect = lower value 0.988 | locus YNL071W, strain lat1, stronger effect = lower value 1.01 | locus YNL128W, strain TEP1, stronger effect = lower value 1.01 | locus YNL153C, strain GIM3, stronger effect = lower value 0.986 | locus YNL183C, strain NPR1, stronger effect = lower value 0.905 | locus YNL209W, strain ssb2, stronger effect = lower value 1.01 | locus YNL233W, strain BNI4, stronger effect = lower value 0.968 | locus YNL248C, strain rpa49, stronger effect = lower value 1.01 | locus YNL250W, strain rad50, stronger effect = lower value 0.961 | locus YNL271C, strain bni1, stronger effect = lower value 0.974 | locus YNL298W, strain CLA4, stronger effect = lower value 0.993 | locus YNL307C, strain MCK1, stronger effect = lower value 0.978 | locus YNL322C, strain KRE1 (second series), stronger effect = lower value 1.01 | locus YNR049C, strain mso1, stronger effect = lower value 1.01 | locus YNR052C, strain pop2, stronger effect = lower value 0.973 | locus YOL006C, strain TOP1, stronger effect = lower value 1.1 | locus YOL012C, strain htz1 0.713 | locus YOL147C, strain pex11, stronger effect = lower value 0.989 | locus YOR001W, strain rrp6, stronger effect = lower value 1.03 | locus YOR061W, strain CKA2, stronger effect = lower value 1.02 | locus YOR069W, strain VPS5, stronger effect = lower value 0.99 | locus YOR070C, strain gyp1, stronger effect = lower value 1.05 | locus YOR080W, strain dia2, stronger effect = lower value 1.02 | locus YOR083W, strain WHI5, stronger effect = lower value 1.02 | locus YOR106W, strain vam3, stronger effect = lower value 1.02 | locus YOR136W, strain idh2, stronger effect = lower value 0.971 | locus YOR144C, strain elg1, stronger effect = lower value 0.988 | locus YOR184W, strain ser1, stronger effect = lower value 1.05 | locus YOR231W, strain MKK1, stronger effect = lower value 0.991 | locus YOR265W, strain rbl2, stronger effect = lower value 1.02 | locus YOR270C, strain vph1, stronger effect = lower value 1.03 | locus YOR290C, strain snf2, stronger effect = lower value 1.02 | locus YOR316C, strain cot1, stronger effect = lower value 0.978 | locus YPL051W, strain arl3, stronger effect = lower value 1.04 | locus YPL078C, strain atp4, stronger effect = lower value 1.01 | locus YPL106C, strain sse1, stronger effect = lower value 1.01 | locus YPL240C, strain hsp82, stronger effect = lower value 1.01 | locus YPL256C, strain CLN2, stronger effect = lower value 0.989 | locus YPR119W, strain clb2, stronger effect = lower value 0.97 | locus YPR141C, strain kar3, stronger effect = lower value 0.972 | locus YPR163C, strain tif3, stronger effect = lower value 0.979 | locus YPR167C, strain met16, stronger effect = lower value 0.97 | strain wtn01, stronger effect = lower value 1.01
